High-throughput results from PubChem.
TDP1 inh = inhibitors of human tyrosyl-DNA phosphodiesterase TDP1; 350,000 compounds, 0.28% hits; AID 485290; recombinant TDP1, AlphaScreen DNA substrate cleavage; Potency, µM (top dose mostly 130 µM), usual class: inhibitors; note: nearly all actives have a fitted effect of over 40% in size
Target sequence (Q9NUW8 whole entry, looked up): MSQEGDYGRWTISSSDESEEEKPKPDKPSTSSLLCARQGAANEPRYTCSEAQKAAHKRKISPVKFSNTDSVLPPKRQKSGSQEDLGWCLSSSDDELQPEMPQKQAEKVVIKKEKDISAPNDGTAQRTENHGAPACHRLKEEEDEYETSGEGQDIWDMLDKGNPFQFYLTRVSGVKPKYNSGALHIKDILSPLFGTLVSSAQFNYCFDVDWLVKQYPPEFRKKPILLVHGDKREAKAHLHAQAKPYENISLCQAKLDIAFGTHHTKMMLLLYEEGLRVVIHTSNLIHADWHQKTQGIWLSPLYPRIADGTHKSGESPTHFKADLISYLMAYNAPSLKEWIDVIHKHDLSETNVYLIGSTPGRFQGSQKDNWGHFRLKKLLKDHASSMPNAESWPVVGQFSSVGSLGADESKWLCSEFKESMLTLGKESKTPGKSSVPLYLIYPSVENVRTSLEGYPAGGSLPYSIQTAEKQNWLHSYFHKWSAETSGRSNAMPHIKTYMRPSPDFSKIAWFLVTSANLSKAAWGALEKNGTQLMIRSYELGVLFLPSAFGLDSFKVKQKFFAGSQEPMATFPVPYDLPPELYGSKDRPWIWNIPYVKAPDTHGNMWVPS
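Recombinant human Tdp1 (E. coli-expressed, 1 nM final) preincubated with compounds 15 min at room temperature, then 5'-biotin/3'-phosphotyrosine-FITC DNA substrate (15 nM final) added for 5 min. AlphaScreen beads (10 ug/ml final) added 10 min; cleavage lowers signal.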
Six1-Eya2 blk = Six1/Eya2 interaction inhibition; AlphaScreen GST-Six1/His-Eya2 binding, biochemical; stronger effect = lower value; 360,000 compounds, 0.56% hits; activity change, % (concentration not given with the values); Q15475+O00167; in the data active = activity change below about -65%; inconclusive = mostly about -30% to -63%
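GST-Six1 + His-Eya2 (5X stock: 250/500 nM); Tris pH 8.0, 300 mM NaCl, 0.05% BSA, 0.02% Tween 20; GSH donor/Ni acceptor beads; 1 h 37 °C dark; AlphaScreen readout.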
CtBP-E1A inh = inhibitors of CtBP/E1A interaction; AlphaScreen GST-E1A/His-CtBP binding, 1536-well; stronger effect = lower value; activity change, % (concentration not given with the values); 340,000 compounds, 0.49% hits; AID 651724; in the data active = activity change below about -65%; inconclusive = mostly about -30% to -63%
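Homogeneous bead-based format: GST-tagged E1A captured on glutathione donor beads, His-tagged CtBP on nickel acceptor beads; compounds precede bead addition by 2 h at 37 °C.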
TDP1 cell noCPT = qHTS for Inhibitors of human tyrosyl-DNA phosphodiesterase 1 (TDP1): qHTS in cells in absence of CPT | 420,000 compounds, 15% hits | DT40 Tdp1-/- hTDP1 cells, no CPT, ATP luminescence, 48 h | Potency, µM (doses to about 46.2 µM), actives largely listed as inhibitors; note: nearly all actives have a fitted effect of over 55% in size
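Stably hTDP1-transfected Tdp1-null chicken DT40 cells were treated with library compounds minus camptothecin and grown for at least 48 hr at 37 °C, after which cellular ATP was quantified by luminescence.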
IL1B secr inh = blocks inflammasome-driven IL-1 beta release; THP-1 LPS/ATP IL-1B secretion, AlphaLISA, 16 h; stronger effect = lower value; activity change, % at 57.5 µM; 360,000 compounds, 4.7% hits; in the data active = activity change below about -50%; inconclusive = mostly about -30% to -49%
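Secreted IL-1B measured by AlphaLISA bead assay after 16 h compound exposure of THP-1 cells; compounds (final up to 57.5 uM) added 1 h before LPS (250 ng/mL) and ATP (1.25 mM) stimulation; lower signal means less secretion.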
TDP1 cell CPT = growth inhibition of DT40 Tdp1-/-;hTDP1 cells with camptothecin (screen for TDP1 inhibitors). 420,000 compounds, 12% hits. chicken DT40 Tdp1-/-;hTDP1 cells + 20 nM CPT, ATP luminescence, 48 h. Potency, µM (top dose mostly 46.2 µM), hits mostly inhibitors; note: nearly all actives have a fitted effect of over 55% in size
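Cell growth measured by CellTiter-Glo luminescence after a minimum 48 h, 37 C compound exposure with 20 nM CPT in Tdp1-knockout DT40 cells stably expressing hTDP1, seeded 400/well; qHTS titration format.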
Numbers stand for hits; 0 = inactive; ? = inconclusive; - = no result shown. Rows were chosen to be rich in hits. Some 18% of all compounds tested hit in one or more screens of this group. Unless noted, calls come from the whole dose curve; as a rule, active = well fitted curve in the direction sought with a large enough effect; inconclusive = small, poorly fitted or top-dose-only effect, or another doubt; inactive = no such curve, though single readings can be large; an effect the other way counts as inactive or inconclusive.

SMILES	TDP1 inh	Six1-Eya2 blk	CtBP-E1A inh	TDP1 cell noCPT	IL1B secr inh	TDP1 cell CPT
NCC(=O)CCC(=O)O	0	0	0	0	0	0
CCOC(=O)C1CCN(C2=NC(=O)/C(=C/c3ccc(OC)c(OC)c3)S2)CC1	-	0	-	?	0	0
CC(=O)Nc1ccc(NC(=O)C(C)OC(=O)CN2C(=O)C3CCCCC3C2=O)cc1 (configuration not stated)	0	0	0	0	0	0
Nn1c(COc2cccc(Cl)c2)nc2ccccc2c1=O	0	0	0	0	0	0
COc1ccccc1CNc1nc(NCc2ccc3occc3c2)c2sccc2n1	-	0	0	20.6µM	-99.8	20.6µM
O=C(Nc1cccc(-c2nc3ccccc3o2)c1)c1ccc(-c2ccc(Br)cc2)o1	-	-	-	10µM	-	?
Cc1cc(Br)ccc1NC(=O)CN(C)C(=O)c1ccccc1OCc1c(C)noc1C	-	0	0	?	0	?
CCSC1=C(C#N)C(c2ccc(Cl)cc2)C2=C(CCCC2=O)N1 (configuration not stated)	0	0	0	1.5µM	0	1.5µM
Cc1csc2nc(COc3ccc(NC(=O)COc4ccccc4F)cc3)cc(=O)n12	0	-	-	15µM	-	?
COc1ccc(N2CCN(C(=O)CSc3nnc4nc(C)cc(C)n34)CC2)cc1	-	0	0	0	0	0
CCn1c(=N)c(C(=O)NCc2ccccc2)cc2c(=O)n3cccc(C)c3nc21	-	-	-	0	-	0
O=C(Oc1cccc2cccnc12)c1cccc(N2C(=O)C3C4CCC(C4)C3C2=O)c1 (configuration not stated)	0	-87	0	4.6µM	-81	4.1µM
CCOc1ccc(CCNC(=O)CCSCc2ccc(Cl)cc2)cc1OCC	0	-	-	23µM	-	?
Cc1ccc(CC2SC(=O)NC2=O)cc1Cl (configuration not stated)	0	0	0	0	0	0
CCOC(=O)C1(Cc2cccc(F)c2)CCN(Cc2c(C)nn(CC)c2C)CC1	0	0	0	?	0	23µM
CCN(C(=O)COC(=O)c1cc(-c2ccc(C)o2)nc2ccccc12)C1CCS(=O)(=O)C1 (configuration not stated)	0	0	0	?	?	?
Cc1ccc(S(=O)(=O)Nc2ccnc3ccccc23)cc1	0	0	0	21µM	0	?
COc1ccc(-c2cnc(SCC(=O)Nc3ccc4c(c3)OCO4)n2Cc2ccco2)cc1	0	?	?	18.4µM	-73.2	18.4µM
COc1cc2c(cc1OC)C1(NCC2)C(=O)Nc2ccccc21 (configuration not stated)	0	0	0	0	0	0
N#Cc1nc(-c2ccc(OCc3ccccc3Cl)cc2)oc1N1CCC(C(N)=O)CC1	0	-	-	0	-	0
O=C(CCn1nc(-c2ccc(Cl)cc2)ccc1=O)N1CCN(c2ccc(F)cc2)CC1	-	0	-	21µM	?	?
c1ccc(-c2nnc3ccc(N4CCC5(CC4)OCCO5)nn23)cc1	0	0	0	?	0	?
CCN1C(=O)/C(=C/C=C2/Sc3ccc4ccccc4c3N2CCO)SC1=S	0	0	0	?	0	?
CCN1C(C(=O)c2ccccc2)=C(OC(=O)C(C)C)c2ccccc2S1(=O)=O	0	-	-	5.2µM	-	6.5µM
CC(=O)N(C(C)=O)c1nc(-c2ccccc2)cn1/N=C/c1cccc([N+](=O)[O-])c1	0	0	0	0	0	0
COc1ccc(-n2ccc(-c3nn(-c4cccc(C(F)(F)F)c4)ccc3=O)n2)cc1	0	0	0	18µM	0	?
O=C(COc1ccc(Br)cc1CNCCCN1CCOCC1)Nc1ccccc1	0	0	0	21µM	-70	16µM
CCCCn1nnnc1SCC(=O)N1CCOCC1	0	0	0	0	0	0
COc1ccccc1N1CCN(C(=O)c2cccc(S(=O)(=O)NCc3cccnc3)c2)CC1	0	0	0	?	0	16.4µM
